Reference: the supplement of paper PMC12645437, “Orthogonal IMiD-Degron Pairs Induce Selective Protein Degradation in Cells” (ACS Chemical Biology, 2025)
In all, about 8,300 sequences were measured (“log2 fold change of degron read counts, EGFP-low vs EGFP+ sorted cells (limma voom), compound-induced degradation”: median about -1.1, highest 2% from about 3.2 on). The list comes from a sample in which the highest values are over-represented; it also holds similar and randomly drawn sequences.

Molecular target: T1, CRBN, Q96SW2
T1 chain: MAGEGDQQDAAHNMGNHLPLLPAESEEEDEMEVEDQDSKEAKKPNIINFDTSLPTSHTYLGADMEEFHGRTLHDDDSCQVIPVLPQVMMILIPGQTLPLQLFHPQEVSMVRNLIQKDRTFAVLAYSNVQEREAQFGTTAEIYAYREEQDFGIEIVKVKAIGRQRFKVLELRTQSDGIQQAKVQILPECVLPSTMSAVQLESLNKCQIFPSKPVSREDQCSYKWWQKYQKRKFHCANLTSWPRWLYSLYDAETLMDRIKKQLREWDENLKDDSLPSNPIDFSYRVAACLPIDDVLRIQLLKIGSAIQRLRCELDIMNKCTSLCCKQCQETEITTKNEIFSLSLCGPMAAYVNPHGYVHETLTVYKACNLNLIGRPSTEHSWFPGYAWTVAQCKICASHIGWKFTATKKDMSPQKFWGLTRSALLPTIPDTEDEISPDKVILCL
Assay: log2 fold change of degron read counts, EGFP-low vs EGFP+ sorted cells (limma voom), compound-induced degradation; higher = more compound-induced degradation of the degron-EGFP fusion; degrons are variants of IKZF1/3 zinc finger 2; compound dose not given here
Conditions: Jurkat, 18 h

[1] = compound: compound 19 (5-tert-butyl-thalidomide)
[2] = compound: compound 22 (5-morpholino-thalidomide)
[3] = compound: compound 33 (diphenyl IMiD analogue)
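Also: pooled lentiviral library of zinc finger degron-EGFP fusions in mCherry-positive Jurkat cells, FACS-sorted after compound exposure, with degron abundance counted by next-generation sequencing.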

Row | Sequence | log2 fold change of degron read counts [1] | log2 fold change of degron read counts [2] | log2 fold change of degron read counts [3] | log2 fold change of degron read counts (compound: thalidomide)
1 | FLCNICGAAFTQKGNLLRHIKL [46F_47L_49N_50I_52G_53A_54A_55F_67L_, Q9UKT9] | -0.363 | -1.33 | 0.248 | 0.231
2 | FRCPICGRMFTQKGNLLRHIKL [46F_47R_49P_50I_52G_53R_54M_55F_67L_, Q9UKT9] | -1.98 | -1.28 | -0.201 | 0.319
3 | FHCNQCGHNFTQKGNLLRHIKL [46F_47H_49N_50Q_52G_53H_54N_55F_67L_, Q9UKT9] | -2.43 | -3.18 | -2.46 | -2.52
4 | FVCNICGAYFTQKGNLLRHIKL [46F_47V_49N_50I_52G_53A_54Y_55F_67L_, Q9UKT9] | -0.917 | -0.227 | 1.05 | 1.24
5 | FSCEQCGAHFTQKGNLLRHIKL [46F_47S_49E_50Q_52G_53A_54H_55F_67L_, Q9UKT9] | -1.34 | -2.19 | -1.26 | -1.95
6 | FECPVCGACFTQKGNLLRHIKL [46F_47E_49P_50V_52G_53A_54C_55F_67L_, Q9UKT9] | 0.122 | -0.609 | 2.52 | 2.75
7 | FTCPVCGACFTQKGNLLRHIKL [46F_47T_49P_50V_52G_53A_54C_55F_67L_, Q9UKT9] | 0.948 | 2.51 | 2.73 | 3.33
8 | FICPVCGACFTQKGNLLRHIKL [46F_47I_49P_50V_52G_53A_54C_55F_67L_, Q9UKT9] | -0.981 | 2.06 | 2.04 | 2.16
9 | FQCDICGAHFTQKGNLLRHIKL [46F_47Q_49D_50I_52G_53A_54H_55F_67L_, Q9UKT9] | -1.42 | -0.152 | -0.605 | 1.82
10 | FNCDICGAHFTQKGNLLRHIKL [46F_47N_49D_50I_52G_53A_54H_55F_67L_, Q9UKT9] | 0.871 | -0.896 | -1.51 | -1.76
11 | FWCDICGAHFTQKGNLLRHIKL [46F_47W_49D_50I_52G_53A_54H_55F_67L_, Q9UKT9] | 2.34 | 3.41 | 0.744 | -0.669
12 | FYCDICGAHFTQKGNLLRHIKL [46F_47Y_49D_50I_52G_53A_54H_55F_67L_, Q9UKT9] | 2.51 | 3.38 | 0.931 | -1.03
13 | FECDICGAHFTQKGNLLRHIKL [46F_47E_49D_50I_52G_53A_54H_55F_67L_, Q9UKT9] | -1.93 | -3.04 | -0.896 | -0.791
14 | FCCDICGAHFTQKGNLLRHIKL [46F_47C_49D_50I_52G_53A_54H_55F_67L_, Q9UKT9] | 0.131 | -0.464 | -0.191 | -0.916
15 | LCCNQCGFRCTQKGNLLRHIKL [46L_47C_49N_50Q_52G_53F_54R_55C_67L_, Q9UKT9] | -1.39 | -1.65 | -1.27 | -1.01
16 | FTCEICGAFFTQKGNLLRHIKL [46F_47T_49E_50I_52G_53A_54F_55F_67L_, Q9UKT9] | -0.327 | 0.0883 | 0.985 | 1.57
17 | FDCNICGAFFTQKGNLLRHIKL [46F_47D_49N_50I_52G_53A_54F_55F_67L_, Q9UKT9] | -1.62 | -1.63 | -0.882 | -0.692
18 | LDCEICGFECTQKGNLLRHIKL [46L_47D_49E_50I_52G_53F_54E_55C_67L_, Q9UKT9] | -1.93 | -2.68 | -2.74 | -1.97
19 | FYCNICGAKFTQKGNLLRHIKL [46F_47Y_49N_50I_52G_53A_54K_55F_67L_, Q9UKT9] | 1.97 | 2.19 | -0.298 | -0.655
20 | FTCPICGAKFTQKGNLLRHIKL [46F_47T_49P_50I_52G_53A_54K_55F_67L_, Q9UKT9] | 0.0311 | 2.04 | -0.046 | 2.35
21 | FMCNICGAKFTQKGNLLRHIKL [46F_47M_49N_50I_52G_53A_54K_55F_67L_, Q9UKT9] | -1.58 | -1.36 | -0.574 | -0.374
22 | FACPICGAKFTQKGNLLRHIKL [46F_47A_49P_50I_52G_53A_54K_55F_67L_, Q9UKT9] | 3.43 | 1.44 | -1.12 | 0.992
23 | FVCPICGAKFTQKGNLLRHIKL [46F_47V_49P_50I_52G_53A_54K_55F_67L_, Q9UKT9] | -0.253 | 1.93 | -0.152 | 2.45
24 | FCCPICGAKFTQKGNLLRHIKL [46F_47C_49P_50I_52G_53A_54K_55F_67L_, Q9UKT9] | 2.65 | 2.05 | 0.122 | 2.09
25 | FSCPICGAKFTQKGNLLRHIKL [46F_47S_49P_50I_52G_53A_54K_55F_67L_, Q9UKT9] | 2.33 | 1.67 | -0.456 | 1.28
26 | FMCPICGAKFTQKGNLLRHIKL [46F_47M_49P_50I_52G_53A_54K_55F_67L_, Q9UKT9] | -0.0561 | 0.0581 | 0.821 | 0.888
27 | FGCPICGAKFTQKGNLLRHIKL [46F_47G_49P_50I_52G_53A_54K_55F_67L_, Q9UKT9] | 3.59 | 1.76 | -0.616 | 1.31
28 | FQCPICGAKFTQKGNLLRHIKL [46F_47Q_49P_50I_52G_53A_54K_55F_67L_, Q9UKT9] | 0.535 | 3 | 0.562 | 3.44
29 | FNCPICGAKFTQKGNLLRHIKL [46F_47N_49P_50I_52G_53A_54K_55F_67L_, Q9UKT9] | 2.07 | 0.6 | -1.08 | 0.72
30 | FQCNICGAKFTQKGNLLRHIKL [46F_47Q_49N_50I_52G_53A_54K_55F_67L_, Q9UKT9] | -1.16 | 1.71 | -0.442 | 3.26
